Experimental data as given in PubChem BioAssay (EPA / NIEHS).
Inconclusive results are not listed. Activity calls are given as the source filed them. Rule for the calls, unless noted: active = hit-call score of the fitted dose curve at least 0.9, where 1 is the maximum; inconclusive = response in the unintended direction; inactive = score below 0.9. Peptide text beside a SMILES is read from it.

Legend:
[1] = CEETOX_H295R_PROG_noMTC: CeeTox H295R High-throughput Steroidogenesis Assay for Progesterone (PROG), maximum tolerated concentration (MTC) filtered results only (AID 2283920; active = hit-call score of the fitted dose curve at least 0.9, where 1 is the maximum; inactive = score below 0.9); conditions: actives raise or lower the signal
Procedure, shortened: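 H295R human adrenal cells were prestimulated 48 h with 10 uM forskolin, then exposed 48 h to test chemical (0.1% DMSO final). Progesterone in medium was quantified by HPLC-MS/MS; bidirectional fitting versus DMSO, concentrations not MTC-filtered.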

[2] = CCTE_Harrill_HTTr_Viability_MCF7: CCTE's 6-hour Cell Viability Assessment for the High-Throughput Transcriptomics (HTTr) Platform, in MCF-7 cells cultured in DMEM + 10% fetal bovine serum, Harrill Lab (AID 2284010; active = hit-call score of the fitted dose curve at least 0.9, where 1 is the maximum; inactive = score below 0.9)
Procedure, shortened: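 Membrane integrity was scored by high-content imaging of propidium iodide dye exclusion after a 6 h exposure across an eight-point dilution series. Data were fitted bidirectionally relative to DMSO as negative control and baseline.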

[3] = molecular target: Nucleoli Translocation, AR (gene 367) (UniProt P10275); assay: UPITT_HCI_U2OS_AR_TIF2_Nucleoli_Agonist: University of Pittsburgh U2OS Androgen Receptor-Transcriptional Intermediary Factor 2 (AR-TIF2) Agonism High Content Imaging Assay for Nucleoli Translocation (AID 2283998)
Procedure, shortened: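 Red-tagged human androgen receptor co-expressed with GFP-tagged TIF2 serves as the binding reporter. Primary testing used 20 uM final (0.2% DMSO); follow-up dose response covered 0.195 to 50 uM final (0.5% DMSO).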

[4] = molecular target: Ratio of Nucleoli Translocation and Cytoplasm, AR (gene 367) (UniProt P10275); assay: UPITT_HCI_U2OS_AR_TIF2_Nucleoli_Cytoplasm_Ratio_Antagonist: University of Pittsburgh U2OS Androgen Receptor-Transcriptional Intermediary Factor 2 (AR-TIF2) Antagonism High Content Imaging Assay for Ratio of Nucleoli Translocation and Cytoplasm (AID 2283999);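 note: antagonists lower the DHT-driven ratio of nucleolar to cytoplasmic red signal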
Procedure, shortened: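 U2OS cells expressing RFP-tagged human AR and GFP-tagged TIF2; compounds tested at 20 uM final (0.2% DMSO) in primary screen, 0.195–50 uM (0.5% DMSO) for concentration response. Readout: nucleolar-to-cytoplasmic red fluorescence ratio by high-content imaging, fitted relative to DHT.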

[5] = molecular target: Ratio of Nucleoli Translocation and Cytoplasm, AR (gene 367) (UniProt P10275); assay: UPITT_HCI_U2OS_AR_TIF2_Nucleoli_Cytoplasm_Ratio_Agonist: University of Pittsburgh U2OS Androgen Receptor-Transcriptional Intermediary Factor 2 (AR-TIF2) Agonism High Content Imaging Assay for Ratio of Nucleoli Translocation and Cytoplasm (AID 2284000);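 note: hits raise the red nucleolar to cytoplasm ratio above vehicle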
Procedure, shortened: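 U2OS cells expressing RFP-tagged human AR and GFP-tagged TIF2 were imaged by high-content fluorescence microscopy. The endpoint is the ratio of nucleolar to cytoplasmic red fluorescence, fitted for gain of signal relative to DMSO. Concentration-response spanned 0.195 to 50 uM final (0.5% DMSO).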

[6] = test system: DIO1 (gene 1733); assay: CCTE_GLTED_hDIO1: CCTE's human Deiodinase 1 (DIO1) Inhibition Assay, Great Lakes Toxicology and Ecology Division (GLTED) Lab (AID 2283987);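 note: isolated human DIO1 enzyme in a cell-free setup rather than cells; enzyme activity read as free iodide liberated from substrate via Sandell-Kolthoff colorimetry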
Procedure, shortened: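 Cell-free hDIO1 assay, triplicate plates. Absorbance of the Sandell-Kolthoff reaction reports enzyme-liberated iodide; iodinated chemicals or nitrite, iron and thiocyanate may interfere.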

[7] = molecular target: Nucleoli Translocation, AR (gene 367) (UniProt P10275); assay: UPITT_HCI_U2OS_AR_TIF2_Nucleoli_Antagonist: University of Pittsburgh U2OS Androgen Receptor-Transcriptional Intermediary Factor 2 (AR-TIF2) Antagonism High Content Imaging Assay for Nucleoli Translocation (AID 2283997)
Procedure, shortened: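 U2OS cells expressing RFP-tagged human AR and GFP-tagged TIF2 were imaged by high-content fluorescence microscopy for red AR signal in the nucleolar region. Compounds were screened at 20 uM final (0.2% DMSO), with activity fitted relative to DHT as baseline.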

[8] = molecular target: PGR (gene 5241) (UniProt P06401); assay: TOX21_PR_BLA_Followup_Antagonist_ratio: Tox21 HEK293 Progesterone Receptor (PR) Antagonism Beta-lactamase Follow-Up Assay, Ratio (AID 2283934)
Procedure, shortened: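 PR-UAS-bla HEK293T cells in medium with 2% charcoal-stripped FBS were treated with compounds plus 1 nM (final) promegestone (R5020) for 16 hr at 37C. LiveBLAzer B/G FRET substrate was then added for 2 h at room temperature; signal is cleaved/uncleaved substrate ratio versus DMSO.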

[9] = TOX21_PR_BLA_Followup_Agonist_viability: Viability Assessment in the Tox21 HEK293 Progesterone Receptor (PR) Agonism Beta-lactamase Follow-Up Assay (AID 2283935);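 note: signal loss means lower viability so actives are cytotoxic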
Procedure, shortened: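 PR-UAS-bla HEK293T cells in 2% charcoal-stripped FBS medium, compound added after 6 hr plating, 16 hr at 37C/5% CO2. After bla FRET read, CellTiter-Glo added; luminescence read after 30 min at room temperature; signal loss marks cytotoxicity.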

[10] = TOX21_PR_BLA_Followup_Antagonist_viability: Viability Assessment in the Tox21 HEK293 Progesterone Receptor (PR) Antagonism Beta-lactamase Follow-Up Assay (AID 2283936);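 note: hits lower the luminescence signal meaning cytotoxicity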
Procedure, shortened: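 PR-UAS-bla HEK293T cells (3,000/well, 2% charcoal-stripped FBS) given compound plus R5020 agonist, 16 h at 37C. CellTiter-Glo added after bla read, 30 min at room temperature; luminescence loss indicates cytotoxicity.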

[11] = molecular target: PGR (gene 5241) (UniProt P06401); assay: TOX21_PR_LUC_Followup_Antagonist: Tox21 HEK293 Progesterone Receptor (PR) Antagonism Luciferase Follow-Up Assay (AID 2283938);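 note: curve fitted upward as signal gain over DMSO baseline despite antagonist label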
Procedure, shortened: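 A follow-up to the PR bla screen using HEK293-PR-A-luc cells, multiplexed with cell viability to flag cytotoxicity. Reporter luminescence after 16 h compound exposure was analysed relative to DMSO.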

[12] = TOX21_PR_LUC_Followup_Antagonist_viability: Viability Assessment in the Tox21 HEK293 Progesterone Receptor (PR) Antagonism Luciferase Follow-Up Assay (AID 2283940)
Procedure, shortened: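 HEK293-PR-A-luc cells, precultured 5 days in assay medium with 10% charcoal-stripped FBS, were seeded at 3,000 cells/well, treated with compounds in DMSO for 16 h at 37C, and viability was read as cellular ATP by CellTiter-Glo luminescence.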

[13] = CEETOX_H295R_ESTRADIOL_noMTC: CeeTox H295R High-throughput Steroidogenesis Assay for Estradiol, maximum tolerated concentration (MTC) filtered results only (AID 2283919; active = hit-call score of the fitted dose curve at least 0.9, where 1 is the maximum; inactive = score below 0.9); conditions: actives raise or lower the signal
Procedure, shortened: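 H295R human adrenal cells pre-stimulated 48 h with 10 uM forskolin, then exposed 48 h to chemical (0.1% DMSO final). Estradiol in medium measured by HPLC-MS/MS after MTBE extraction and dansyl derivatization; bidirectional fit versus DMSO, concentrations not MTT-filtered.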

[14] = CEETOX_H295R_ESTRONE_noMTC: CeeTox H295R High-throughput Steroidogenesis Assay for Estrone, maximum tolerated concentration (MTC) filtered results only (AID 2283921; active = hit-call score of the fitted dose curve at least 0.9, where 1 is the maximum; inactive = score below 0.9); conditions: actives raise or lower the signal
Procedure, shortened: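 H295R cells prestimulated 48 h with 10 uM forskolin, then exposed 48 h to chemical in 0.1% DMSO; medium estrone measured by HPLC-MS/MS after MTBE extraction and dansyl derivatization, fitted bidirectionally versus DMSO without MTT-based MTC filtering.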

[15] = CEETOX_H295R_TESTO_noMTC: CeeTox H295R High-throughput Steroidogenesis Assay for Testosterone (TESTO), maximum tolerated concentration (MTC) filtered results only (AID 2283924; active = hit-call score of the fitted dose curve at least 0.9, where 1 is the maximum; inactive = score below 0.9); conditions: actives raise or lower the signal
Procedure, shortened: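 H295R cells prestimulated 48 h with 10 uM forskolin, then exposed 48 h to chemicals in 0.1% DMSO final. Testosterone in medium quantified by MTBE extraction and HPLC-MS/MS; bidirectional fit versus DMSO, concentrations […] filtered by MTT-based maximum tolerated concentration.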

[16] = molecular target: PGR (gene 5241) (UniProt P06401); assay: TOX21_PR_BLA_Followup_Agonist_ratio: Tox21 HEK293 Progesterone Receptor (PR) Agonism Beta-lactamase Follow-Up Assay, Ratio (AID 2283933)
Procedure, shortened: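 PR-UAS-bla HEK293T cells (GAL4-UAS beta-lactamase reporter) in medium with 2% charcoal-stripped FBS received compounds after 6 hr at 37C, then incubated 16 hr. LiveBLAzer FRET substrate added, 2 hr room temperature; cleaved/uncleaved (ch2/ch1) ratio fitted upward versus DMSO.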

[17] = molecular target: PGR (gene 5241) (UniProt P06401); assay: TOX21_PR_LUC_Followup_Agonist: Tox21 HEK293 Progesterone Receptor (PR) Agonism Luciferase Follow-Up Assay (AID 2283937; active = hit-call score of the fitted dose curve at least 0.9, where 1 is the maximum; inactive = score below 0.9)
Procedure, shortened: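 HEK293-PR-A-luc cells, pre-cultured 5 days in medium with 10% charcoal-stripped FBS, were seeded at 3,000 cells/well, rested 5 h at 37C, then exposed to compounds 16 h at 37C; luciferase read by ONE-Glo luminescence after 30 min.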

[18] = CCTE_Shafer_MEA_acute_spike_number: CCTE's Neural Acute Assay for Total Number of Spikes, Shafer Lab (AID 2284008; active = hit-call score of the fitted dose curve at least 0.9, where 1 is the maximum; inactive = score below 0.9)
Procedure, shortened: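 Cortical neurons from rat, matured to DIV 13 or 15 on microelectrode arrays, are recorded at 37 C before and during 40-min exposure to 0.03-40 uM compound. Wells need >/= 10 active electrodes.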

[19] = CCTE_Shafer_MEA_acute_firing_rate_mean: CCTE's Neural Acute Assay for Mean Firing Rate, Shafer Lab (AID 2284009; active = hit-call score of the fitted dose curve at least 0.9, where 1 is the maximum; inactive = score below 0.9;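 note: analyzed for loss of signal so actives lower firing rate relative to DMSO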)
Procedure, shortened: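 Read-out: well-mean spike rate (spikes/recording length/electrodes), % change from 40 min pre-dose baseline to 40 min with compound. Rat cortical cultures, DIV 13 or 15, 37 C; 0.03-40 uM; DMSO as negative control.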

Measured: AC50

Chain of PGR (gene 5241) (P06401 whole entry, looked up, the tested form may be a part): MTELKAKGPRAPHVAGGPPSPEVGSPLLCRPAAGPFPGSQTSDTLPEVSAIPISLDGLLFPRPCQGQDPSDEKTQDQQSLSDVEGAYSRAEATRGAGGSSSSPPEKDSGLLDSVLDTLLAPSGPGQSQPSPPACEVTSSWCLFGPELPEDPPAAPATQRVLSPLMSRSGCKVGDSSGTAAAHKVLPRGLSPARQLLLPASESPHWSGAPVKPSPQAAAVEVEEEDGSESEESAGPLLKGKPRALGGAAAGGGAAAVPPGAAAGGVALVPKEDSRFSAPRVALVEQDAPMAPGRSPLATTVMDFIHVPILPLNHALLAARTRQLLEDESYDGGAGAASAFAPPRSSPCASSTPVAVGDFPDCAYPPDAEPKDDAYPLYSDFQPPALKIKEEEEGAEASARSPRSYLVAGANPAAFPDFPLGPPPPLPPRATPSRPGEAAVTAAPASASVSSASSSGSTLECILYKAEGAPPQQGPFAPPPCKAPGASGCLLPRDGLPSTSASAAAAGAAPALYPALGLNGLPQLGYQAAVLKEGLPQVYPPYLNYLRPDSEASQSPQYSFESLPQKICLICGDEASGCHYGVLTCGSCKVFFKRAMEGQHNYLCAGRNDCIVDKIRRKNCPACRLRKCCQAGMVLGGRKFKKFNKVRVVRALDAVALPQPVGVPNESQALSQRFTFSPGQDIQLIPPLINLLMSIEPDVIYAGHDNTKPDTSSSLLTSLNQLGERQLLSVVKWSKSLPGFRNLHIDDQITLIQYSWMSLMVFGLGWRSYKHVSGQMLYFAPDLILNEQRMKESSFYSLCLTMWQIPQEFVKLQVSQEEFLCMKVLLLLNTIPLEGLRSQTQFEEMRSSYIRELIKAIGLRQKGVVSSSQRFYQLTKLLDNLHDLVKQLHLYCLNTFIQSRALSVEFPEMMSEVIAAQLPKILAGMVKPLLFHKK
Chain of Ratio of Nucleoli Translocation and Cytoplasm, AR (gene 367) (P10275 whole entry, looked up): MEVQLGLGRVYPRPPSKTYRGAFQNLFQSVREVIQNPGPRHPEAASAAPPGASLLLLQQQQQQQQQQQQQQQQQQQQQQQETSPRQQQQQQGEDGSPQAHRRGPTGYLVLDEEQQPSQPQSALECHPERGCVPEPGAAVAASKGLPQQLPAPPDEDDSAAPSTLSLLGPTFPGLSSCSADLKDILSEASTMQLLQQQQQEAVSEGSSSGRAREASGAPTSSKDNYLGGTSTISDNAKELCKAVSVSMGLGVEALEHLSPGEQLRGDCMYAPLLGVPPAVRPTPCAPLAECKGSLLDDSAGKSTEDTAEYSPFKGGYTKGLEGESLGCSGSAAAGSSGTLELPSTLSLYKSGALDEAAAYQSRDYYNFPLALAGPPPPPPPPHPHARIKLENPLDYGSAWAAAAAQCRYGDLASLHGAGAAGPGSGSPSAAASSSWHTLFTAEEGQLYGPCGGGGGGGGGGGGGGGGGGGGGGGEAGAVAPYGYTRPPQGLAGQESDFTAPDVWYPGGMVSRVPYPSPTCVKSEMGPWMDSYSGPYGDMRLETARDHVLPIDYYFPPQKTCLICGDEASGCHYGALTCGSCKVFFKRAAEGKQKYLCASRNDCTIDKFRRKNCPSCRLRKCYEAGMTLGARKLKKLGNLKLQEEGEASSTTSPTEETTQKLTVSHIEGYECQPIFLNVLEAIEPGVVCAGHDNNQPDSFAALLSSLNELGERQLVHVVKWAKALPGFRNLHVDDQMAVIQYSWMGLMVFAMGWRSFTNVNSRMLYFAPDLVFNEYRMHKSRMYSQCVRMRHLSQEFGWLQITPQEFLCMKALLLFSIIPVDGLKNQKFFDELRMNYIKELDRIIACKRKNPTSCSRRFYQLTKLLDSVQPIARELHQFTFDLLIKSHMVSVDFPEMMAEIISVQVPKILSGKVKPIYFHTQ
Chain of Nucleoli Translocation, AR (gene 367) (P10275 whole entry, looked up): as above

N#Cc1ccc(C2CCCc3cncn32)cc1 (stereo unspecified)
inactive: [1] | [2]

CCCCCCCCCCCCCC(=O)OC(C)C
inactive: [3] | [4] | [5] | [2]

CCCCCCCCCCCCc1ccc(O)cc1
active: [6] 31.5 µM

CCCCCCCCCC(C)=O
inactive: [3] | [5]

Oc1ccc(/C=C/c2cc(O)cc(O)c2)cc1
active: [7] 5.07 µM
inactive: [4] | [2]

CCCCC(CC)COC(=O)/C=C/c1ccc(OC)cc1 (stereo unspecified)
inactive: [7] | [3] | [5]

COc1ccc(-c2coc3cc(O)cc(O)c3c2=O)cc1
active: [8] 29.5 µM | [11] 81.7 µM
inactive: [9] | [10] | [12] | [2]

O=C(O)c1ccc2c(c1)C(=O)OC2=O
inactive: [7] | [3] | [4] | [2]

CC(C)c1ccc(O)c(C(C)C)c1
inactive: [13] | [1] | [14]

N#Cc1ccc(C(c2ccc(C#N)cc2)n2cncn2)cc1
active: [13] 0.0183 µM | [14] 0.0263 µM
inactive: [1] | [15] | [7] | [3] | [5] | [2]

Oc1ccc(-c2ccccc2)c(Cl)c1
active: [8] 25.7 µM | [11] 29.7 µM | [7] 13.8 µM | [3] 13.4 µM
inactive: [16] | [9] | [10] | [17] | [12] | [4] | [5] | [2]

CCCCCCCOC(=O)c1ccc(O)cc1
active: [6] 75 µM

CCCCCC[C@@H](O)C/C=C\CCCCCCCC(=O)OCC(O)CO (stereo partly specified)
inactive: [7] | [3] | [4] | [5]

CCc1cccc(C)c1N
inactive: [7] | [3] | [4]

COC(=O)[C@H](Cc1ccccc1)NC(=O)[C@@H](N)CC(=O)O (H-Asp-Phe-OMe)
inactive: [18] | [19]

CCCC=C(C=O)CC
inactive: [13] | [1] | [14]
